# Source: PubChem (several laboratories)
# This is a sample that favours compounds with a hit; in the whole collection about 4.4% have one here.
# tim10-1 inh – growth inhibitors of tim10-1 mutant yeast; hit rate 2.2% among 330,000; inhibition, % at 20 µM; S. cerevisiae tim10-1 ts strain growth, BacTiter-Glo, 24 h; AID 463190;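 active = inhibition of at least 40%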;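 note: mutant grown at 25 °C; 0% = DMSO wells with yeast and 100% = wells holding no yeast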
# PfHsp90 yeast 2 – reduces growth (ATP signal) of yeast expressing P. falciparum Hsp90; inhibition, % at 9.4 µM; AID 504621; S. cerevisiae expressing PfHsp90, BacTiter-Glo ATP, 48 h; yeast lacking PDR1 and PDR3 efflux regulators; hit rate 0.32% among 310,000;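 active = every replicate shows inhibition above about 80%, whatever the replicate mean, limit read from the data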;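 note: 0% = DMSO neutral controls and 100% = 20 µM radicicol positive controls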
# TIM10 inh – growth inhibitors of TIM10 yeast strain; S. cerevisiae TIM10 strain growth, BacTiter-Glo luminescence, 24 h; inhibition, % at 10 µM; hit rate 1.4% among 330,000;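 active = inhibition of 40% or more at the single tested concentration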;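 note: wild-type TIM10 isogenic control strain grown at permissive 25 °C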
# Mot1-301 SUMO – inhibitors of SUMOylation pathway: yeast Mot1-301 growth rescue; growth rescue, % at 18.8 µM; S. cerevisiae Mot1-301 growth rescue, ATP luminescence, 38.5C; percent above DMSO median, 100 means doubled; AID 2716; hit rate 1% among 320,000;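 active = every valid replicate shows activation above 250% relative to neutral control wells; inactive = the rest, any valid replicate at or below 250%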;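 note: OY570 slx delta 5 strain wells were the positive control but not used for scaling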
# tim23-1 inh – growth inhibitors of tim23-1 mutant yeast | S. cerevisiae tim23-1 growth, BacTiter-Glo luminescence, 24 h | inhibition, % at 20 µM | hit rate 1.3% among 330,000 | AID 463212;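 active = growth inhibition of the mutant yeast at or above 50%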;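 note: temperature-sensitive mutant grown at 25 °C; plate controls were DMSO-treated mutant yeast for no effect and medium wells lacking yeast for full effect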
# tim10 confirm – confirmation of TIM10 yeast growth inhibitors | hit rate 63% among 4,600 | S. cerevisiae tim10 strain growth, BacTiter-Glo luminescence, 24 h | AID 463215 | inhibition, % at 10 µM | shares compounds with TIM10 inh;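 active = inhibition of yeast growth at or above a set limit in either of two replicates at 10 µM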;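 note: this counterscreen used the strain with wild-type TIM10; 0% = yeast with DMSO and 100% = medium wells lacking yeast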
# The depositor's hits bear a star; · = no result given.
SMILES,tim10-1 inh,PfHsp90 yeast 2,TIM10 inh,Mot1-301 SUMO,tim23-1 inh,tim10 confirm
Cc1ccc(O)c(-c2cc(-c3ccccc3F)[nH]n2)c1,39.2,9.6,48.1*,77.1,18.1,43.0*
CSc1cccc(NC(=O)c2c(Cl)cnn2C)c1,16.5,-16.9,13.3,10.9,18.7,·
COc1ccc(C(=O)NC(=S)Nc2cc3oc4ccccc4c3cc2OC)cc1,-9.5,4.5,11.6,-10.0,6.7,·
C/C=C(\C)C(=O)OC1c2c(ccc3ccc(=O)oc23)OC(C)(C)C1OC(C)=O (stereo unspecified),28.6,3.0,48.5*,170.9,43.1,29.1*
CCOC(=O)c1sc(=NC(=O)c2ccc(C)cc2)n(C)c1C,8.9,·,41.9*,-4.9,35.2,19.8
CCCC(=O)Nc1nnc(/C=C/c2ccc(OC)cc2)s1,-3.0,-5.3,11.1,3.1,10.6,·
CCOc1ccc2nc3cc(NCc4ccc(OC)cc4)ccc3c(N)c2c1,37.6,4.2,83.2*,-2.7,47.0,75.2*
O=C(/C=C/c1ccc(Cl)cc1)NC(=S)Nc1ccccc1C(=O)O,34.0,-5.1,42.9*,-28.4,41.0,31.5*
CCOCC(=O)N1CCC(Cc2ccccc2)CC1,11.8,10.3,-3.3,26.0,5.8,·
O=C(COC(=O)CC1CC2CCC1C2)Nc1ccccc1[N+](=O)[O-] (stereo unspecified),-40.3,-40.9,-11.3,11.0,45.1,·
COc1cccc(-c2cc(C(=O)N3CCN(C(=O)c4ccco4)CC3)on2)c1,0.9,-35.6,46.7*,-19.8,9.2,8.7
CN1c2ccccc2C(C)(C)[C@]12C=Cc1cc(O)ccc1O2,35.8,-23.9,45.2*,-15.0,41.6,34.9*
CCOC(=O)c1cnc(-n2nc(C)cc2C)nc1NCc1ccccc1,35.7,4.5,43.5*,-5.9,40.4,38.7*
CNC(=O)c1cc2c(ccc3ccccc32)o1,37.7,3.9,61.3*,-4.2,37.5,58.7*
O=C(c1cc(-c2cccs2)on1)N1CCN(C(c2ccccc2)c2ccccc2)CC1,30.5,-8.8,50.3*,-6.8,31.2,30.9*
CCCC(=O)NC(=S)Nc1ccc(NC(=O)c2cccs2)cc1,-14.1,·,44.8*,-7.6,19.7,17.7
CCCCNC(=O)[C@]1(C)CCC[C@@]2(C)C3CC[C@@]4(C)C[C@]3(CCC21)CC4=O (stereo partly specified),-2.0,5.6,59.4*,56.8,26.6,14.9
CN(Cc1ccccc1)C(=O)CCS(=O)(=O)c1ccc2c(c1)n(C)c(=O)c(=O)n2C,14.3,-5.7,40.4*,-0.9,6.8,-9.8
O=C(NC1CCCCCCC1)NC1CCCCC1,29.6,7.7,49.6*,3.5,32.8,23.5
CCN(CC)Cc1c(O)ccc2c(=O)c(-c3ccc4c(c3)OCCO4)coc12,0.4,-11.8,3.1,10.9,1.4,·
O=C(CN1CCN(S(=O)(=O)c2ccccc2)CC1)Nc1cccc(C(F)(F)F)c1,31.3,56.7,40.8*,12.5,8.0,7.6
O=C(Nc1cccc(S(=O)(=O)N2CCCCC2)c1)c1ccc([N+](=O)[O-])o1,-43.2,-3.3,46.5*,41.4,-108.9,27.0
O=C(NCCc1ccc(C(F)(F)F)cc1)C1CCC(=O)N(CCCN2CCCC2=O)C1 (stereo unspecified),-9.1,5.4,-3.6,-22.9,10.4,·
COc1cccc(NC(=O)CN(C)C(=O)CSCC(=O)Nc2ccc(C)cc2)c1,-0.3,-8.2,11.5,0.2,10.6,·
O=[N+]([O-])c1cccc(-c2cc(-c3cc(Br)ccc3O)[nH]n2)c1,30.9,-80.1,46.8*,152.2,35.6,43.3*
SMILES,tim10-1 inh,PfHsp90 yeast 2,TIM10 inh,Mot1-301 SUMO,tim23-1 inh,tim10 confirm
O=C(COc1ccc(Br)cc1)NCCCNC(=O)c1cnccn1,9.8,9.3,-1.5,157.5,17.1,·
c1ccc(CN2CCC(N3CCN(Cc4ccc5c(c4)OCO5)CC3)CC2)cc1,-16.4,1.1,-1.7,-1.4,-22.7,·
Cc1cc(NC(=O)COC(=O)C2CCN(S(=O)(=O)c3ccccc3)CC2)c([N+](=O)[O-])cc1C,6.6,-6.3,13.5,-8.4,29.9,·
CCCC(=O)Nc1ccc(NC(=O)c2cccs2)cn1,-14.9,-11.0,40.4*,-5.0,19.3,-0.7
Cc1ccc(OCC(=O)N2CCN(c3nnc(-c4ccc(C)cc4)c4ccccc34)CC2)cc1,23.4,·,15.5,-9.1,21.5,·
COc1ccc(OCCCCc2c(C)n[nH]c2C)cc1,5.0,-5.4,13.1,9.5,9.2,·
CCCC(=O)Nc1cccc(-c2nc3ccccc3o2)c1,25.3,-2.4,47.4*,-12.1,-8.0,11.6
O=C(CCCCC(=O)OC1CCCCC1)OC1CCCCC1,·,7.2,·,·,·,·
CCc1c(C)c(C#N)c2nc3ccccc3n2c1NC,-4.1,2.0,3.9,12.3,1.5,·
COc1ccc(OC)c(NC(=O)c2ccc(Cl)cc2)c1,15.2,7.6,-1.8,-11.3,-3.2,·
O=C(NCc1ccccn1)Nc1cccc(Cl)c1Cl,4.1,5.9,3.5,-0.4,17.4,·
COc1cc2c(C(=O)N3CCN(c4ccccc4C)CC3)c(C)oc2cc1Br,36.5,-13.3,52.4*,130.2,21.4,35.4*
Nc1ccc(C(=O)OCc2nc3c(ccc4ccccc43)[nH]2)cc1,29.5,-15.3,47.6*,35.6,34.5,-3.1
N#CC1(NC(=O)COc2ccc3ccc(=O)oc3c2)CCCCC1,-8.2,·,8.4,159.4,-1.9,·
CCOC(=O)C1=C(C)NC(=S)N(C(C)=O)C1c1ccc(Cl)cc1 (stereo unspecified),24.9,-11.7,42.3*,-16.5,46.7,42.0*
Nc1nonc1C(=O)NCCN=Cc1cc(Cc2ccccc2)cc(Br)c1O,13.2,123.0*,51.2*,30.6,-55.7,67.2*
Cc1ccc2cc(CCNC(=O)c3cc4ccccc4o3)c(=O)[nH]c2c1C,-0.9,-22.4,57.8*,-0.2,37.8,32.0*
Cc1ccc(NC2c3ncccc3C(=O)N2C2CCCCC2)cc1 (stereo unspecified),25.0,-40.8,6.8,9.9,19.7,·
COc1ccc(NC(=O)N(O)C2(C#N)CCCCC2)cc1,·,7.2,·,·,·,·
COc1cccc(C(=O)Nn2c(-c3cccs3)nc3ccccc3c2=O)c1OC,33.0,2.0,41.1*,-2.2,23.1,34.8*
COc1ccc2[nH]c(C)c(CCNC(=S)Nc3ccc(C)cc3)c2c1,39.6,11.6,40.4*,5.4,25.1,19.0
O=[N+]([O-])c1cccc(NN=Nc2ccccc2)c1,38.3,-18.6,40.5*,81.8,42.2,31.0*
O=C(/C=C/c1ccccc1Cl)NCCc1ccccc1,2.9,-7.6,48.7*,6.4,38.8,46.2*
CSc1ccc(/C=N/NC(=O)CN2CCN(Cc3ccc(Cl)cc3)CC2)cc1,31.1,-1.6,41.1*,48.6,18.0,6.8
COc1ccccc1CNC(=O)CSc1ccc(-c2cccs2)nn1,7.8,-72.5,15.6,13.7,3.4,·
COc1ccc(S(=O)(=O)N2CCCCC2)cc1NC(=O)Cc1ccc(Br)cc1,·,0.6,·,·,·,·
